PubChem BioAssay (NCI)
About 79,000 compounds went through this panel and 15% of them were active in at least one assay; those are over-represented in the sample as a whole. Values without a mark were called inactive. The source made the active and inactive calls. Cut-off read from the data, not from the text of the source: active = growth inhibition above about 70%; inactive = the rest.

Legend:
[1] = NCI Yeast Anticancer Drug Screen. Data for the rad50 strain (AID 155);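 note: 0% = growth of vehicle-only cultures of the same strain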; conditions: S. cerevisiae rad50 strain growth inhibition; at 50.0 µM; stronger effect = higher value
Summary of the method: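 Inhibition values express reduced yeast growth in compound-treated cultures relative to vehicle-treated controls.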

[2] = NCI Yeast Anticancer Drug Screen. Data for the mec2-1 strain (AID 157); conditions: S. cerevisiae mec2-1 strain, at 50.0 µM, stronger effect = higher value
Summary of the method: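 Each compound was tested on mec2-1 yeast, a strain altered in DNA damage repair or cell cycle control. Growth inhibition is reported relative to vehicle.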

[3] = NCI Yeast Anticancer Drug Screen. Data for the sgs1 mgt1 strain (AID 161);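 note: 0% = growth of cultures given vehicle only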; conditions: S. cerevisiae sgs1 mgt1 strain, at 50.0 µM, stronger effect = higher value
Summary of the method: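 Genetically altered yeast, compound exposure, growth inhibition relative to vehicle.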

[4] = NCI Yeast Anticancer Drug Screen. Data for the cln2 rad14 strain (AID 165);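 note: 0% = growth equal to vehicle treated cultures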; conditions: S. cerevisiae cln2 rad14 strain, at 50.0 µM, stronger effect = higher value
Summary of the method: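 Test compounds were added to cln2 rad14 yeast cultures; inhibition of growth was then determined by comparison with vehicle treatment.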

[5] = NCI Yeast Anticancer Drug Screen. Data for the bub3 strain (AID 167); conditions: S. cerevisiae bub3 mutant strain, at 50.0 µM, stronger effect = higher value
Summary of the method: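 Steps: expose the mutant yeast strain to compound; grow alongside vehicle-treated cultures; measure growth; express inhibition against the vehicle cultures.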

[6] = NCI Yeast Anticancer Drug Screen. Data for the mlh1 rad18 strain (AID 175); conditions: S. cerevisiae mlh1 rad18 strain growth inhibition; at 50.0 µM; stronger effect = higher value
Summary of the method: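 Inhibition values reflect reduced growth of mutant yeast versus vehicle-treated controls following compound exposure; the mutations affect DNA damage repair.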

SMILES	growth inhibition [1]	growth inhibition [2]	growth inhibition [3]	growth inhibition [4]	growth inhibition [5]	growth inhibition [6]
CC1=C(C)CC2C(=O)c3c(O)ccc(O)c3C(=O)C2C1 (stereo unspecified)	28.9%	44.9%	52%	4.15%	39.9%	50.1%
CCOC(=O)/C=C(\N)c1ccccc1	-7.8%	-13.2%	-15.6%	-43.8%	-30.4%	-6.8%
CCCCCC(=O)c1ccc2[nH]c3c(C)cc([N+](=O)[O-])c(C)c3c2c1	3.65%	-35.6%	-34.6%	-2.8%	-17.2%	-10.3%
CCC(C)C(C)O (stereo unspecified)	-7.05%	-53%	2.9%	14.5%	-12.8%	0.1%
O=C(O)c1ccc(Br)cc1C(=O)O	7.6%	3.6%	1.5%	4.35%	4.65%	-1.6%
NC(CCCCC(=O)O)C(=O)O (stereo unspecified)	-30.1%	-22.3%	-12.9%	-38.2%	-11.2%	0.15%
Nc1ccc(/C(=N\O)c2ccccc2)cc1	19.6%	13.9%	23.9%	0.8%	-2.6%	10.1%
Cc1ccc(S(=O)(=O)OCC2CCC(COS(=O)(=O)c3ccc(C)cc3)O2)cc1 (stereo unspecified)	-4.9%	-14.4%	-4.85%	10.7%	-0.35%	-6.9%
CC(=S)N=Cc1c(C)[nH]n(-c2ccccc2)c1=O	-49.4%	-29.8%	-41.4%	19.6%	-57.7%	-31.9%
O=C(O)c1cc(O)c(O)c(Cl)c1	10.3%	6.15%	4.1%	-9%	6.6%	5.05%
O=C1C2C(C(=O)N1c1ccccc1)C1([N+](=O)[O-])C=C3c4ccccc4N(C(=O)c4ccccc4)C32C2C(=O)N(c3ccccc3)C(=O)C21 (stereo unspecified)	-24.9%	12.8%	-15.4%	36.3%	-6.35%	-4.9%
COCn1cnc2c(=O)n(-c3ccc(OC)cc3)c(=S)n(-c3ccc(OC)cc3)c21	21.1%	-13.7%	-28.9%	-2.65%	-21.4%	-53.1%
CCOC(=O)N1OC2C=CC1CC2 (stereo unspecified)	-7.45%	-9.45%	-12.1%	11.8%	3.45%	15.1%
C/C(=N/N(CCCCN(/N=C(/C)c1ccccc1)c1ccccc1)c1ccccc1)c1ccccc1	48.5%	13.2%	17.1%	26.3%	1.55%	39.2%
O=C(NN1C(=O)c2cccc3cccc(c23)C1=O)NN1C(=O)c2cccc3cccc(c23)C1=O	98.2% (active)	99.4% (active)	98.2% (active)	99.5% (active)	99.2% (active)	99% (active)
OCCCNc1ncnc2[nH]ncc12	7.7%	16.1%	11.6%	59%	-4.9%	13.4%
Nc1nc2ccc3ccccc3c2c(=O)[nH]1	-4.35%	2.35%	-1.55%	-10.1%	-15.6%	12.7%
O=C(NNc1nc(CCl)cs1)c1ccccc1Cl	-0.15%	-31.6%	4.75%	7.35%	-11.1%	-11.6%

SMILES	growth inhibition [1]	growth inhibition [2]	growth inhibition [3]	growth inhibition [4]	growth inhibition [5]	growth inhibition [6]
C/C(=N/NC(=S)Nc1cccc(Cl)c1)c1cccc(/C(C)=N\NC(=S)Nc2cccc(Cl)c2)n1	47%	46%	62.6%	20.3%	62.4%	56.9%
CC(=O)O[C@H]1C[C@]2(C)C(CCC3O[C@@]32C)[C@@]2(CC(c3ccoc3)OC2O)[C@@H]1C (stereo partly specified)	-10.8%	-16.1%	-29.9%	-10.1%	-23.1%	-13.2%
NC(=O)c1ncn2c(=O)n(CCCl)nnc12	-17.2%	-9.4%	1.4%	19.5%	-4.15%	-47.2%
C=CCc1ccc(OC(=O)Nc2cccc(OC)c2)c(OC)c1	74.5% (active)	86.8% (active)	73.9% (active)	-7.45%	53.9%	68.8%
N#Cc1ccc2c(c1)Sc1ccccc1N2	7.5%	3.05%	-2.9%	-43.4%	-31%	21.7%
N#Cc1ncn(CCO)c1N	8.7%	-22.4%	3.3%	3.9%	-3.95%	-43.5%
CC1=CC(=O)C(=O)C2=C1OC1(C2)C(C)CCC2C3(C)CCC(O)C(C)(C)C3CCC21C (stereo unspecified)	86.5% (active)	89.8% (active)	89.1% (active)	88.2% (active)	86.3% (active)	87.2% (active)
O=C1C=C(Cl)C(=O)O1	8.85%	10.2%	-8.8%	-9.1%	-8%	15.6%
O=C(O)CC(O)c1ccccc1 (stereo unspecified)	30.8%	13.6%	16.6%	17.1%	-0.95%	18.6%
Nc1nc(N)c(Nc2ccc(Cl)cc2)c(Cl)n1	50%	29.2%	66.3%	35.2%	40.9%	50.5%
O=NN(CCCl)C(=O)NC1CCC(CC2CCC(NC(=O)N(CCCl)N=O)CC2)CC1 (stereo unspecified)	24.9%	5.6%	8.05%	29.5%	-6.45%	10.6%
CC1CC=[N+]([O-])C1(C)C (stereo unspecified)	-6.6%	-18.1%	14.2%	-12.2%	16.7%	-11.1%
c1ccc(-c2csc(-c3nc(-c4ccccc4)cs3)n2)cc1	-0.55%	50%	30.6%	-6.85%	33%	60.6%
CN(C)C=Nc1cccc2c1NSN2	5.5%	-6.4%	-1.35%	29.1%	13.4%	33.1%
C[N+](C)(C)c1cc(Br)c(O)c(Br)c1	1.85%	31.9%	12%	-2.75%	41.2%	33%
N=C(N)SCC(=O)c1ccc([N+](=O)[O-])cc1	-6.65%	4.95%	1.35%	-0.4%	3.85%	5.8%
COC(=O)CC1(C)[C@H](O)[C@H]2OC(C)(C)O[C@H]2[C@@H]1O (stereo partly specified)	7.7%	-10.6%	-18.2%	-3.25%	-7.5%	38.2%
FS(F)(F)(F)(F)c1cccc(NC(=S)SCc2ccc3c(c2)OCO3)c1	97.6% (active)	99% (active)	98.8% (active)	99.3% (active)	98.8% (active)	98.3% (active)
